Data on 40 compounds can be found in PubChem BioAssay (Tox21).

Inconclusive results are not listed. Values without a mark were called inactive. The source made the active and inactive calls. Calls follow the shape of the dose curve; as a rule, active = well fitted cell-killing curve with a large enough effect in the repeat runs; inconclusive = weak or mixed curves, or effect the other way; inactive = flat fitted curve, though single readings scatter.
% is scaled to controls: 0 for no effect and ±100 for the full control effect; potency is read from the fitted curve at half-maximal effect.

This assay is described as follows: qHTS assay to identify small molecule that activate the aryl hydrocarbon receptor (AhR) signaling pathway - cell viability counter screen (AID 743086). Also: nearly all actives have a fitted effect of over 45% in size.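 As to viability change, negative = cytotoxic: HepG2 liver cells carrying the AhR DRE luciferase reporter.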 As to conditions: HepG2-AhR-luc viability, CellTiter-Fluor, 24 h; series mostly up to 70.3 µM; viability change, negative = cytotoxic: at the top concentration. The source says: U.S. Tox21 Program National Center for Advancing Translational Sciences [NCATS] NIH Chemical Genomics Center [NCGC] U.S. Environmental Protection Agency [EPA] National Institutes of Environmental Health Sciences [NIEHS] National Toxicology Program [NTP] U.S. Food and Drug Administration [FDA] Tox21 Assay overview: The Aryl hydrocarbon Receptor (AhR), a member of the family of basic helix-loop-helix transcription factors, is crucial to adaptive responses to environmental changes. AhR mediates cellular responses to environmental pollutants such as aromatic hydrocarbons through induction of phase I and II enzymes but also interacts with other nuclear receptor signaling pathways A cell based HepG2-AhR-luc assay (HG2L7.5c1 cell line, developed by Dr. Michael S. Denison, University of California at Davis) was used to assess the activation of AhR. HepG2 (human hepatocellular carcinoma) cells were stably transfected with an Ah receptor-responsive firefly luciferase reporter gene plasmid containing 20 dioxin responsive elements and luciferase reporter gene. Increased luciferase activity can be used to identify the compounds that induce AhR activation. The cytotoxicity of the compounds screened against the HepG2-AhR-luc cell line was tested in parallel by measuring the cell viability using CellTiter-Fluor assay in the same wells.
Tox21 Assay Protocol Summary: 4000 cells in 5 uL/well were dispensed into white wall/solid bottom 1536-well plates using a Multidrop Combi (Thermo Fisher Scientific Inc., Waltham, MA) dispenser. After the assay plates were incubated at 37C for 5 h, 23 nL of compound or DMSO vehicle was transferred to the assay plates by a pintool station (Kalypsys, San Diego, CA). The plates were incubated at 37C for 24 hr. For cell viability measurement, 1 ul/well of CellTiter-Fluor reagent (Promega, Madison, WI) was added into the assay plates using a Flying Reagent Dispenser (FRD) (Aurora Discovery, CA),and then the assay plates were incubated at 37C for 30 min. The fluorescence intensity in the plates was measured using a ViewLux plate reader (PerkinElmer, Shelton, CT), followed by the addition of 4 uL of ONE-Glo Luciferase Assay reagent (Promega) using an FRD (Aurora Discovery). After the assay plates were incubated at room temperature for 30 min, luminescence intensity was measured using a ViewLux plate reader (Perkin Elmer).
As for `Clc1ccc(COC(Cn2ccnc2)c2ccc(Cl)cc2Cl)c(Cl)c1` (stereo not given), the “viability change, negative = cytotoxic” value is -9% [at 32.5 µM].
Still for that read-out and setting: the value for `COc1ccc(CCNC[C@H](O)c2ccc(O)cc2)cc1OC` was -14.5%.
On the same count and under the same terms, the figure for `C[C@]12CCC(=O)C=C1CC[C@@H]1[C@@H]2[C@@H](O)C[C@@]2(C)[C@H]1CC[C@]2(O)C(=O)COP(=O)(O)O` is 7.53%; for `CCC(=O)NCCC1CCc2ccc3c(c21)CCO3` (stereo not given) it is 6.54%; for `CCOC(=O)[C@H](CCc1ccccc1)N[C@H]1CCCN2CCC[C@@H](C(=O)O)N2C1=O` it is -0.438%.
For the compound `CS(=O)(=O)OCCCNCCCOS(C)(=O)=O`, the “viability change, negative = cytotoxic” value is 14.5%.
Still for that read-out and setting: the figure for `CC(=O)OCC(=O)[C@@]12OC3(CCCC3)O[C@@H]1C[C@H]1[C@@H]3CCC4=CC(=O)C=C[C@]4(C)[C@@]3(F)[C@@H](O)C[C@@]12C` is 2.16%.
Same read-out and setting: the value for `CCOC(=O)CCC(=O)O[C@H]1[C@H](O[C@@H]2[C@@H](C)[C@H](O[C@H]3C[C@@](C)(OC)[C@@H](O)[C@H](C)O3)[C@@H](C)C(=O)O[C@H](CC)[C@@](C)(O)[C@H](O)[C@@H](C)C(=O)[C@H](C)C[C@@]2(C)O)O[C@H](C)C[C@@H]1N(C)C` was 10.8%.
Same read-out and setting: the value for `O=C(O)c1nc(=O)[nH]c(=O)[nH]1` was 11.4%.
In the case of `CC[C@H](CC[C@@H](C)[C@H]1CC[C@H]2[C@@H]3CC=C4C[C@@H](O)CC[C@]4(C)[C@H]3CC[C@]12C)C(C)C`, the “viability change, negative = cytotoxic” value is 12.8%.
On the same count and under the same terms, the figure for `CCCC1([C@H](O)C/C=C/[C@H]2[C@H](O)CC(=O)[C@@H]2CCCCCCC(=O)OC)CCC1` is -2.22%.
The same measure, in the same setting: the value for `CN1CCN(C2=Nc3ccccc3Cc3ccccc32)CC1` was -13.4%; that for `N[C@H](CCC(=O)O)C(=O)O` was 7%.
`CCCC1C(=O)N2C(N(C)C)=Nc3ccc(C)cc3N2C1=O` (stereo not given): the “viability change, negative = cytotoxic” value was -0.112% [at 32.5 µM].
As for `CNC(=O)[C@H](Cc1c[nH]c2ccccc12)NC(=O)[C@@H](CC(=O)NO)CC(C)C`, the Potency was 0.596 µM (active).
`CCC(=O)OCC(=O)[C@@]1(OC(=O)CC)[C@@H](C)C[C@H]2[C@@H]3CCC4=CC(=O)C=C[C@]4(C)[C@@]3(F)[C@@H](O)C[C@@]21C`: the “viability change, negative = cytotoxic” value is 0.559%.
Same read-out and setting: the figure for `CCOC(=O)Cc1cccc(-c2cc(CCCCCCc3ccc(O[C@H]4O[C@H](COC(C)=O)[C@@H](OC(C)=O)[C@H](OC(C)=O)[C@@H]4OC(C)=O)c(-c4cccc(CC(=O)OCC)c4)c3)ccc2O[C@H]2O[C@H](COC(C)=O)[C@@H](OC(C)=O)[C@H](OC(C)=O)[C@@H]2OC(C)=O)c1` is 18.2%.
As to `CCOc1cc(-c2nccc3cc(OC)c(OC)cc23)cc(OCC)c1OCC`, the Potency was 21.1 µM (active).
In the case of `CC(C)CN(C[C@@H](O)[C@H](Cc1ccccc1)NC(=O)O[C@@H]1CCOC1)S(=O)(=O)c1ccc(N)cc1`, the “viability change, negative = cytotoxic” value is 5.66%.
Still for that read-out and setting: the value for `CC1(C)S[C@@H]2[C@H](NC(=O)C(N)c3ccccc3)C(=O)N2[C@H]1C(=O)OC1OC(=O)c2ccccc21` (stereo not given in full) was 3.11% [at 32.5 µM]; that for `CC(O)[C@H]1CC[C@H]2[C@@H]3CC[C@@H]4C[C@@H](O)CC[C@]4(C)[C@H]3CC[C@]12C` (stereo not given in full) was 9.37%.
For the compound `O=P(O)(O)OC[C@H]1O[C@](O)(COP(=O)(O)O)[C@@H](O)[C@@H]1O`, the “viability change, negative = cytotoxic” value was 10.8%.
Still for that read-out and setting: the value for `O=P(O)(O)C(O)(Cc1cnc2ccccn12)P(=O)(O)O` was 4.32%; that for `CCC(=O)NS(=O)(=O)c1ccc(-c2c(-c3ccccc3)noc2C)cc1` was 3.54%.
As to `OCCO[C@@H]1[C@@H](O)[C@H](O)[C@@H](CO)O[C@@H]1O`, the “viability change, negative = cytotoxic” value is 27.5%.
Regarding `CCN(CC)c1ccc(C(=C2C=CC(=[N+](CC)CC)C=C2)c2ccccc2)cc1`, the Potency is 5.96 µM (active).
On to `O=C(O)C1=C(CSc2nnnn2CS(=O)(=O)O)CS[C@@H]2[C@H](NC(=O)[C@H](O)c3ccccc3)C(=O)N12`, for which the “viability change, negative = cytotoxic” value was 4.38%.
On the same count and under the same terms, the figure for `COc1c(O[C@@H]2O[C@H](CO)[C@@H](O)[C@H](O)[C@H]2O)cc2c(c1OC)-c1ccc(SC)c(=O)cc1[C@@H](NC(C)=O)CC2` is -5.24% [at 32.5 µM]; for `COc1ccc(C[C@H](C)NC[C@@H](O)c2ccc(O)c(NC=O)c2)cc1` it is -29.8%; for `C[C@@H]1C[C@H]2C3C[C@H](F)C4=CC(=O)C=CC4(C)[C@@]3(F)[C@@H](O)CC2(C)[C@@]1(O)C(=O)COC(=O)C(C)(C)C` (stereo not given in full) it is -0.0284%.
The same measure, in the same setting: the figure for `CCCCC(=O)O[C@H]1CC[C@H]2[C@@H]3CCc4cc(O)ccc4[C@H]3CC[C@]12C` is 8.11%; for `CN1CCC(OC(=O)C(Oc2ccc(Cl)cc2)Oc2ccc(Cl)cc2)CC1` it is 1.82%; for `CCCCCCCCCCCCOCCCN` it is -2.4%.
Same read-out and setting: the value for `C[C@]12C=CC(=O)N[C@@H]1CC[C@@H]1[C@@H]2CC[C@]2(C)[C@@H](C(=O)Nc3cc(C(F)(F)F)ccc3C(F)(F)F)CC[C@@H]12` was 12.5%.
As to `CO[C@@H]1[C@@H](O[C@@H]2O[C@H](C)[C@@H](O[C@H]3C[C@@](C)(O)[C@@H](OC(=O)CC(C)C)[C@H](C)O3)[C@H](N(C)C)[C@H]2O)[C@@H](CC=O)C[C@@H](C)[C@@H](O)/C=C/C=C/C[C@@H](C)OC(=O)C[C@H]1O`, the Potency result is “inactive”.
Take `C=C1CC[C@H](O)CC1=C/C=C1\CCC[C@]2(C)[C@@H]([C@H](C)CCCC(C)(C)O)CC[C@@H]12`: the “viability change, negative = cytotoxic” value is -12.5%.
`COc1ccc2c(=O)c(C)c(-c3ccccc3)oc2c1CN(C)C`: the “viability change, negative = cytotoxic” value was -16.3%.
Still for that read-out and setting: the figure for `O=C(O)C1CCCN1` (stereo not given) is 5.1%.
On the same count and under the same terms, the figure for `Cc1cc(-n2c(=O)[nH]c(=O)n(C)c2=O)ccc1Oc1ccc(S(=O)(=O)C(F)(F)F)cc1` is -14.6%; for `CC(C)(C)c1ccc(CN2CCN(C(c3ccccc3)c3ccc(Cl)cc3)CC2)cc1` (stereo not given) it is 12.5%.
